# Measured values published in PubChem BioAssay (EPA / NIEHS).
# Results filed as inconclusive are left out. Active and inactive are the calls of the source. Rule for the calls, unless noted: active = hit-call score of the fitted dose curve at least 0.9, where 1 is the maximum; inactive = score below 0.9.
# Test system: Thyroperoxidase (TPO), gene 54314
# Assay: CCTE_Simmons_AUR_rTPO: CCTE's Amplex UltraRed Assay for Thyroperoxidase (TPO) Inhibition, Simmons Lab (AID 2283662; active = hit-call score of the fitted dose curve at least 0.9, where 1 is the maximum;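 for AC50: potency for loss of signal meaning inhibition of peroxidase activity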)
# Summary of the method: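 Cell-free peroxidase activity assay using rat thyroid gland microsomes with excess H2O2 (300 uM) and 25 uM Amplex UltraRed. Compounds tested from 5 nM to 87.5 uM; fluorescence measured after 30 min at 37C, analysed relative to DMSO baseline.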
Compound,outcome,AC50
CCCSP(=S)(OCC)Oc1ccc(SC)cc1 (stereo not given),inactive,
COc1ccc(N)cc1,,1.44 µM (active)
Nc1ncn[nH]1,,2.24 µM (active)
COC(=O)Nc1cccc(OC(=O)Nc2cccc(C)c2)c1,,0.398 µM (active)
CCOP(=S)(OCC)O/N=C(\C#N)c1ccccc1,,20.7 µM (active)

# Test system: not listed separately
# Assay: CCTE_Simmons_CellTiterGLO_HEK293T: Viability Assessment in CCTE's Assays for Thyroperoxidase (TPO) Inhibition, Simmons Lab (AID 2283665; active = hit-call score of the fitted dose curve at least 0.9, where 1 is the maximum;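 for AC50: cells exposed to compound for 24 h before readout; actives reduce ATP signal below DMSO vehicle meaning cytotoxicity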)
# Summary of the method: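 HEK293T, 10 000 cells/well, DMEM + 1% FBS; 8-pt titration 5 nM–87.5 uM [final], 0.5% DMSO; 24 hr, 37C, 5% CO2; CellTiter-Glo luminescence; n=3 biological replicates.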
Compound,AC50,outcome
COc1ccc(N)cc1,4.71 µM (active),
Nc1ncn[nH]1,,inactive
COC(=O)Nc1cccc(OC(=O)Nc2cccc(C)c2)c1,,inactive

# Test system: not listed separately
# Assay: STM_H9_OrnCyssISnorm_ratio: Stemina devTOX quickPredict H9 human embryonic stem cell (hESC)-based Assay for Ornithine (ORN):Cystine (CYSS) Ratio (AID 2283714; active = hit-call score of the fitted dose curve at least 0.9, where 1 is the maximum)
# Summary of the method: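 Steps: H9 hESCs in pluripotent state dosed 72h, medium plus compound renewed every 24h; conditioned medium from the final 24h deproteinized in 40% acetonitrile; ORN and CYSS quantified by UPLC-HRMS with C13 spike-ins; ratio relative to vehicle.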
Compound,AC50,outcome
N#CCCC(Br)(C#N)CBr (stereo not given),70.1 µM (active),
O=[N+]([O-])c1ccc(Cl)c([N+](=O)[O-])c1,13.2 µM (active),
Nc1ncn[nH]1,,inactive

# Read-out: not listed separately
# Assay: CEETOX_H295R_MTT_cell_viability: Viability Assessment in the CeeTox HT-H295R MTT Assay (AID 2283718);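 for AC50: curve fitted both ways so AC50 may mark viability loss or gain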
# Summary of the method: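 MTT reduction (0.5 mg/ml, 4 h at 37 C; absorbance at 570 and 650 nm) gave viability as background-corrected percent change versus controls. H295R cells had 48 h forskolin (10 uM) prestimulation, then 48 h chemical exposure at 0.1% DMSO.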
Compound,outcome,AC50
CCCSP(=S)(OCC)Oc1ccc(SC)cc1 (stereo not given),inactive,
CC(C)(C)c1cc([N+](=O)[O-])cc(C(C)(C)C)c1O,inactive,
Oc1cccc(-c2ccccc2)c1,inactive,
O=[N+]([O-])c1ccc(Nc2ccccc2)cc1,inactive,
Cc1cc(Cl)ccc1N,inactive,
CC(C)=CC1C(C(=O)OCc2cccc(Oc3ccccc3)c2)C1(C)C (stereo not given),,9.92 µM (active)
CCOP(=O)(OCC)OC(=CCl)c1ccc(Cl)cc1Cl,inactive,
COc1ccc(N)cc1,inactive,
CCCCCCCCCCCCN(C)C,inactive,
OC(Cc1ccccc1Cl)(Cn1[nH]cnc1=S)C1(Cl)CC1 (stereo not given),inactive,
OC[P+](CO)(CO)CO,,2.83 µM (active)
c1cc[c]([Sb]([c]2ccccc2)[c]2ccccc2)cc1,,37.6 µM (active)
Cc1ccccc1OP(=O)(Oc1ccccc1C)Oc1ccccc1C,inactive,
Cc1cc(C(C)(C)c2ccc(O)c(C)c2)ccc1O,inactive,
Cc1cc(Cl)ccc1O,inactive,
CC(C)(COCC1CO1)COCC1CO1 (stereo not given),inactive,
CCC[CH2][Sn]([Cl])([Cl])[CH2]CCC,inactive,
COC(=O)Nc1cccc(OC(=O)Nc2cccc(C)c2)c1,inactive,
OC(Cc1ccccc1Cl)(Cn1cncn1)C1(Cl)CC1 (stereo not given),inactive,
Oc1c(Br)cc(Br)cc1Br,,93.6 µM (active)
C[C@]12CC[C@@H](O)C[C@@H]1CC[C@@H]1[C@@H]2CC[C@]2(C)C(=O)CC[C@@H]12,inactive,
CCOCn1c(-c2ccc(Cl)cc2)c(C#N)c(Br)c1C(F)(F)F,,3.79 µM (active)
CCOP(=S)(OCC)O/N=C(\C#N)c1ccccc1,inactive,
O=S1OC[C@@H]2[C@H](CO1)[C@]1(Cl)C(Cl)=C(Cl)[C@@]2(Cl)C1(Cl)Cl (stereo not given in full),inactive,
